HT1080 IDH1KD tx = qHTS for induction of synthetic lethality in tumor cells producing 2HG: qHTS for the HT-1080-IDH1KD cell line; AID 686971, 2013; actives 2% (n = 360,000); Potency, µM (top dose mostly 46.1 µM), for the others: top-dose activity, negative = toxicity, usual class: cytotoxic; HT-1080 IDH1 knockdown viability, ATP luminescence, 48 h;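 also: potency is read from the fitted curve at half-maximal effect; 0% = DMSO wells and -100% = cell-free medium wells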
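After a 2 h attachment period, IDH1KD HT-1080 cells took pin-transferred compound for 48 h at 37 °C; ATP-based luminescence after 10 min room-temperature reagent incubation reported viability.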
HT1080-NT tox = qHTS for induction of synthetic lethality in tumor cells producing 2HG: qHTS for the HT-1080-NT fibrosarcoma cell line. HT-1080-NT fibrosarcoma viability, CellTiter-Glo ATP luminescence, 48 h. Potency, µM (highest dose often 46.1 µM), without a hit: top-dose activity, negative = less viability, most hits filed as cytotoxic. actives 1.6% (n = 360,000). AID 686970, 2013;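 also: NT is the 2HG producing partner of a matched IDH1 knockdown line; potency is read from the fitted curve at half-maximal effect; 0% = DMSO-treated cells and -100% = media-only wells without cells; nearly all actives have a fitted effect of over 55% in size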
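HT-1080-NT fibrosarcoma cells (2HG-overproducing), 750 cells/well in RPMI with 5% FBS, dosed after 2 h and incubated 48 h at 37C. CellTiter-Glo luminescence normalized to DMSO and no-cell wells; concentration-response curves fitted and classed.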
IL1B secr inh = qHTS for Inhibitors of Inflammasome Signaling: IL-1-beta AlphaLISA Primary Screen. activity change, % at 57.5 µM. AID 743279, 2014. THP-1 LPS/ATP IL-1B secretion, AlphaLISA, 16 h; hits give low values. actives 4.7% (n = 360,000); in the data active = activity change below about -50%; inconclusive = mostly about -30% to -49%
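Secreted IL-1B measured by AlphaLISA bead assay after 16 h compound exposure of THP-1 cells; compounds (final up to 57.5 uM) added 1 h before LPS (250 ng/mL) and ATP (1.25 mM) stimulation; lower signal means less secretion.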
TDP1 cell noCPT = qHTS for Inhibitors of human tyrosyl-DNA phosphodiesterase 1 (TDP1): qHTS in cells in absence of CPT; Potency, µM (titrated, usually from 46.2 µM), for the others: at the top dose activity change, negative = growth inhibition, most hits filed as inhibitors; actives 15% (n = 420,000); DT40 Tdp1-/- hTDP1 cells, no CPT, ATP luminescence, 48 h; also: potency is read from the fitted curve at half-maximal effect; nearly all actives have a fitted effect of over 55% in size
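Stably hTDP1-transfected Tdp1-null chicken DT40 cells were treated with library compounds minus camptothecin and grown for at least 48 hr at 37 °C, after which cellular ATP was quantified by luminescence.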
DT40 TDP1 CPT = qHTS for Inhibitors of human tyrosyl-DNA phosphodiesterase 1 (TDP1): qHTS in cells in presence of CPT; chicken DT40 Tdp1-/-;hTDP1 cells + 20 nM CPT, ATP luminescence, 48 h; Potency, µM (highest dose often 46.2 µM), for the others: at the top dose activity change, negative = growth inhibition, actives largely listed as inhibitors; actives 12% (n = 420,000); also: potency is read from the fitted curve at half-maximal effect; nearly all actives have a fitted effect of over 55% in size
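Chicken DT40 Tdp1-/- cells complemented with human TDP1, 400 cells/well, exposed to compounds plus 20 nM camptothecin for at least 48 h at 37 C; viability read as ATP content by CellTiter-Glo luminescence.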
Starred values were filed as active, the others as inactive; ? = inconclusive; / = no result given; [ ] = another dose, or the depositor's remark. The list is not random: actives were taken first. Their share in the collection is about 19%. Unless noted, calls follow the shape of the dose curve; as a rule, active = well fitted curve in the direction sought with a large enough effect; inconclusive = small, poorly fitted or top-dose-only effect, or another doubt; inactive = no such curve, though single readings can be large; an effect the other way counts as inactive or inconclusive. Unless noted, % is scaled to controls: 0 for no effect and ±100 for the full control effect.

SMILES	HT1080 IDH1KD tx	HT1080-NT tox	IL1B secr inh	TDP1 cell noCPT	DT40 TDP1 CPT
CCOc1ccc2c(c1)c(=O)c(C(=O)c1ccc3c(c1)OCO3)cn2Cc1cccc(F)c1	/	/	/	23µM*	?
COc1ccc(-n2c(-c3ccc(Cl)cc3)c[n+]3c2CCc2ccccc2-3)cc1	8.2µM*	23µM*	-55*	2.3µM*	2.9µM*
COC(=O)C1=C(C(=O)OC)[C@]2([C@@H]3C/C=C\CN[C@@H](Cc4ccccc4)C(=O)N3Cc3ccccc3)C=C[C@H]1O2	/	/	/	?	25µM*
Cc1ccc(S(=O)(=O)N2CN(CC3CCCO3)c3nc4ccccc4nc32)cc1 (stereo unspecified)	-10%	1%	22	?	-15%
Cc1nc(N/N=C/c2ccc(O)cc2)c2cnn(-c3ccccc3)c2n1	?	?	-74*	23µM*	?
CC(C)Oc1ccc(C(=O)Nc2nc3ccccc3[nH]2)cc1	?	?	-4	9.2µM*	18µM*
C=CC(=O)N1C/C(=C/c2ccc(Cl)cc2)C(=O)/C(=C\c2ccc(Cl)cc2)C1	2.9µM*	5.8µM*	-115*	0.41µM*	0.23µM*
COc1ccc(Cc2c(-c3ccco3)nc3c(C)cc(Br)cn23)c(C)c1	6.5µM*	?	2	2.3µM*	2.9µM*
O=C1/C(=C/c2ccc(Br)cc2)Oc2cc(O)ccc21	?	-20%	0	?	-4%
Cc1ccc(N2CC(C(=O)N3CCC(C(=O)NC(C)(C)C)CC3)CC2=O)cc1 (stereo unspecified)	-6%	-4%	-11	-18%	-21%
Cc1ccc(S(=O)(=O)CC(=O)Nc2nnc(C(C)(C)C)s2)cc1	2%	3%	11	0%	7%
CCOc1ccc(C(=O)Nc2c(C(=O)N3CCN(c4ccccc4F)CC3)oc3ccccc23)cc1	/	/	/	-18%	?
COc1cc(NC(=O)CSc2nc3nc(C)c(Cc4ccc(C)cc4)c(C)n3n2)cc(OC)c1	/	/	/	8.2µM*	?
CCOC(=O)c1c(NC(=O)CC)sc2c1CCN(Cc1ccccc1)C2	-7%	-19%	9	?	?
CCC1(c2ccccc2)NC(=O)N(CC(=O)Nc2cc(S(=O)(=O)N3CCCCC3)ccc2N(C)C)C1=O (stereo unspecified)	-21%	-23%	-30	21µM*	?
CC(C)N(C(=O)Cn1cc(S(=O)(=O)Cc2ccc(Br)cc2)c2ccccc21)C(C)C	/	/	/	16µM*	23µM*
Cc1ccc(C(NC(=O)N2CCOCC2)C(Cl)(Cl)Cl)cc1F (stereo unspecified)	-2%	1%	5	-24%	?
COc1ccc(-c2csc(NC(=O)Nc3ccccc3)n2)cc1	-10%	-4%	-6	-20%	-29%
CCOC(=O)CNC(=O)N(C)[C@H]1C[C@H]2c3[nH]c4ccccc4c3CCN2C[C@H]1[C@H](C)O	12%	17%	20	-13%	-30%
COc1cccc(-c2nc3cc(SC)ccc3cc2CN(C(=O)c2csc(C)n2)C2CC2)c1	/	/	/	?	-15%[9.04 µM]
Cc1ccccc1C(=O)OCC(=O)NCC1COc2ccccc2O1 (stereo unspecified)	10%	-3%	0	18µM*	?
COc1ccc(-c2onc(C)c2-c2ccc(C(=O)OC(C)C)o2)c(O)c1	3%	5%	?	16µM*	21µM*
COc1ccc(CN(C(=O)Cc2cccs2)C(C(=O)NC2CCCC2)c2ccncc2)cc1 (stereo unspecified)	-24%	1%	-4	?	?

High-throughput results deposited in PubChem by National Center for Advancing Translational Sciences (NCATS).
